# In all, about 300,000 compounds went through this assay and about 480 (0.16%) were called active. Only a sample is shown. Potency and affinity values are given separately. Values without a mark were called inactive.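 Rule for the calls: active = inhibition over 29.93%, a cutoff 3 SD above the screen mean, later confirmed by dose response; inconclusive = inhibition over 29.93% but no dose response follow-up; inactive = inhibition at most 29.93% or unconfirmed.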
# Test: inhibitors of PhoP regulon expression, primary screen, Salmonella Typhimurium, GFP reporter (AID 1863);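 note: 0% = low Mg2+ inducing control and 100% = high Mg2+ repressing control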
# Conditions: S. Typhimurium PhoP-regulated promoter GFP reporter, 4 h; at 50 µM; stronger effect = higher value
row,SMILES,inhibition [%]
1,O=C(COC(=O)c1ccncc1)NCc1ccccc1,-7.25
2,CN(CC(=O)Nc1ccc(OC(F)(F)F)cc1)C1CCCCC1,9.36
3,COc1cccc(NC(=O)CN(C)C(=O)c2ccc(-c3ccccc3Cl)o2)c1,-0.25
4,COCc1cc(=O)[nH]c(-c2ccccc2)n1,9.5
5,COc1ccc(/C=C2/SC(=O)N(CCC(=O)Nc3ccc(C)cc3)C2=O)cc1OC,1.5
6,c1ccc2cc(OCCCn3ccnc3)ccc2c1,-2
7,Clc1ccccc1OCCn1ccnc1,21.2
8,Clc1ccccc1OCCCn1ccnc1,2.45
9,Clc1ccc(OCCn2ccnc2)c(Cl)c1,26.6
10,COc1ccc(Cc2noc(CN(C)CC3CCN(Cc4ccccc4)CC3)n2)cc1OC,0.81
11,N#CCCN(C(=O)CSc1nc2nc(-c3cccs3)cc(C(F)(F)F)c2c(=O)[nH]1)c1ccccc1,-5.71
12,CC(C)C(=O)NC(=S)Nc1ccccn1,1.05
13,COc1ccc(-c2cc(C(=O)Nc3c(C)n(C)n(-c4ccccc4)c3=O)c3ccccc3n2)cc1,6.3
14,O=C(O)CNC(=O)c1ccc(NC(=O)/C(=C/c2cccc([N+](=O)[O-])c2)NC(=O)c2ccco2)cc1,1.55
15,COc1cc2nc(Nc3ccc(C)c(Cl)c3)nc(N)c2cc1OC,-5.89
16,Cc1ccc(Nc2nc(N)c3ccccc3n2)cc1C,-7.22
17,CCOC(=O)N1CCN(C(=O)c2ccc(C)c(S(=O)(=O)Nc3cccc(C)c3C)c2)CC1,-9.54
18,Cc1nc(SC(C(=O)c2ccccc2)c2ccccc2)nc2ccccc12 (stereo not drawn),5.08
19,O=Cc1c(N2CCC3(CC2)OCCO3)nc2ccccn2c1=O,-5.94
20,Cc1cc(N/N=C/c2ccc(N(C)C)cc2)c2ccccc2n1,5.73
21,COc1ccc(/C=N/Nc2cc(C)nc3ccc(Br)cc23)cc1,-2.21
22,COc1cccc2c(N/N=C/c3ccccc3)cc(C)nc12,-2.56
23,Cc1cc(N/N=C/c2ccc(O)cc2)c2cccc(C)c2n1,-15.4
24,Cc1ccccc1NC(=O)NC1(C(=O)NCC2CCCO2)CCCCC1 (stereo not drawn),-0.07
25,CC1CCCC(C)N1/N=C/c1ccccc1Br (stereo not drawn),-3.03

row,SMILES,inhibition [%]
1,CC1CCCC(C)N1/N=C/c1cccc(Br)c1 (stereo not drawn),-2.2
2,CC1(C)NC(=O)N(CC(O)CN(c2ccccc2)S(=O)(=O)c2ccccc2)C1=O (stereo not drawn),-1.71
3,Cc1ccc(C(=O)N/C(=C\c2ccco2)C(=O)NCc2cccnc2)cc1,2
4,CC1(C)C(=O)Nc2ccccc2N1C(=O)Cn1ncc(Cl)c(Cl)c1=O,1.69
5,O=C(Nc1cc(N2CCCCC2)ncn1)c1ccccc1,1.2
6,COc1ccc(CCNC(=O)c2cc(COc3c(F)cccc3F)on2)c(OC)c1,6.23
7,O=C(NC1CCCc2ccccc21)c1ccc([N+](=O)[O-])cc1 (stereo not drawn),-2.23
8,O=[N+]([O-])c1ccccc1CNC1CCCc2ccccc21 (stereo not drawn),-9.02
9,CNC(=O)c1cn(-c2ccc(Cl)cc2)c(=O)c2ccccc12,-7.59
10,CO[C@@H]1[C@@H](OC(N)=O)[C@@H](O)C(Oc2ccc3c(O)c(NC(=O)c4ccc(O)c(CC=C(C)C)c4)c(=O)oc3c2C)OC1(C)C (stereo partly drawn),12.3
11,Cc1c(O)ccc2c(O)c(NC(=O)c3ccc4c(c3)CCC(C)(C)O4)c(=O)oc12,-3.81
12,CCC1=C(c2ccc(C)cc2)S(=O)(=O)N=C1N1CCC(C(=O)NCCCN2CCCCC2)CC1,-2.43
13,Nc1cccc2nsnc12,-14.7
14,COc1ccc(-n2nc3cc(N)c(Br)cc3n2)cc1,-2.59
15,CCOC(=O)CCCNC(=O)CSc1nnc(-c2ccccc2)c(-c2ccccc2)n1,-8.06
16,COC(=O)c1c(C)[nH]c(O)c1C=Nc1ccc(Oc2ccccc2)cc1,-5.37
17,CO[C@H]1C=CO[C@@]2(C)Oc3c(C)c(O)c4c(O)c(c5c(nc6cc(C)ccn65)c4c3C2=O)NC(=O)C(C)=CC=C[C@H](C)[C@H](O)[C@@H](C)[C@@H](O)[C@@H](C)[C@H](OC(C)=O)[C@@H]1C,-3.25
18,CC(/C=C/c1ccccc1F)=N\NC(=O)c1cccc(F)c1,3.59
19,O=S(=O)(NCC1CCCO1)c1ccc(NS(=O)(=O)c2ccc(F)cc2)cc1 (stereo not drawn),0.92
20,N#C/C(=C(/O)CSc1ncn[nH]1)c1nc2ccccc2[nH]1,6.19
21,Fc1ccccc1/C=N/Nc1ccc(Cl)nn1,-8.24
22,Cc1ccccc1/C=N/Nc1ccc(Cl)nn1,1.24
23,C=CCN=C1CC(C)(C)C(C(=O)OC)C(O)=C1C(=O)CCC (stereo not drawn),-0.51
24,COc1ccc(Cc2nnc(Nc3ccc(C)cc3)o2)cc1OC,1.4
25,O=S(=O)(c1ccc2c(c1)OCCO2)N1CCN(Cc2ccc3c(c2)OCO3)CC1,-0.33

row,SMILES,inhibition [%]
1,CN1/C(=C\C=N\O)C(C)(C)c2ccccc21,-8.82
2,Fc1ccc(CNCc2ccccc2Cl)cc1,5.07
3,COc1ccccc1CNCc1ccc(C)cc1,8.2
4,COc1cc(CNCCc2ccc(F)cc2)ccc1OCc1ccc(Cl)nc1,23.3
5,c1csc(CNCc2ccncc2)c1,-5.07
6,COc1ccccc1CNC(=S)NCc1ccc(F)cc1,-5.45
7,Brc1ccc(CNCc2cccs2)cc1,10.4
8,COc1ccc(NC(=O)COC(=O)CCCc2c[nH]c3ccccc23)cc1,-12.1
9,Cc1cc(C)n(C(=O)Cn2nc(C)c(Cl)c2C)n1,3.42
10,O=C(c1ccccc1F)N1CCN(S(=O)(=O)c2ccc3c(c2)OCCO3)CC1,6.03
11,Cc1c(NC(=O)CSc2nnnn2-c2ccc(F)cc2)c(=O)n(-c2ccccc2)n1C,-6.82
12,O=C1NC(C(F)(F)F)(C(F)(F)F)N=C2SC=CN12,-6.31
13,O=c1[nH]nc(-c2ccc(F)cc2)cc1Cc1ccc(F)cc1,-10.7
14,O=C(Nc1cccc(Cl)c1)Nc1ccnc(-c2cccnc2)n1,5.1
15,Oc1c(CN2CCN(c3ccccc3)CC2)cc(Br)c2cccnc12,4.78
16,O=C(Oc1c(CN2CCOCC2)cc(Cl)c2cccnc12)c1ccc(F)cc1,29.7
17,CCOC(=O)N1CCN(Cc2cc(Cl)c3cccnc3c2O)CC1,-0.11
18,Oc1c(CN2CCN(c3ccccn3)CC2)cc(Cl)c2cccnc12,20.1
19,CCCNC(=O)Nc1ccc(F)c(Cl)c1,-2.59
20,COc1ccc(CNc2nc(NCc3ccc(OC)cc3)n(S(C)(=O)=O)n2)cc1,-5.9
21,Cc1c(NC(=O)/C(C#N)=C/c2ccccc2)c(=O)n(-c2ccccc2)n1C,0.82
22,CCc1ccc2nc(N)sc2c1,1.27
23,O=C(N/N=C/c1ccc(Cl)s1)C(O)c1ccccc1 (stereo not drawn),-4.15
24,O=C(N/N=C/c1ccc([N+](=O)[O-])s1)c1ccccc1,-2.83
25,Cc1cc(C(=O)N/N=C/c2ccc(C)s2)n[nH]1,11.3

row,SMILES,inhibition [%]
1,Cc1[nH]cnc1C(=O)N/N=C/c1ccc([N+](=O)[O-])s1,4.75
2,O=C(CSc1nnc(-c2ccccn2)o1)Nc1ccccc1,-5.62
3,CCc1ccccc1NC(=O)c1cc(-c2cccs2)on1,-12.5
4,COC(=O)c1cc(N=C(N)N=C(N)N)cc(C(=O)OC)c1,-9.38
5,O=c1c2ccccc2nc2c3ccccc3c(Cl)nn12,4.87
6,Cc1ccc(OCCC(=O)OCC(=O)Nc2cc(C)cc(C)c2)cc1,-5.06
7,Cc1cc(NC(=O)COC(=O)C2=COCCO2)c([N+](=O)[O-])cc1C,-7.57
8,Cc1ccccc1NCc1ccc(O)c2ncccc12,-2.12
9,Oc1ccc(CNc2ccccc2)c2cccnc12,5.74
10,Oc1ccc(CN2CCN(c3ccccc3)CC2)c2cccnc12,-1.49
11,COCc1cc(CN2CCN(C)CC2)c(O)c2ncccc12,6.95
12,COCc1ccc(O)c2ncccc12,-1.56
13,Oc1cc2c(cc1CN1CCc3ccccc3C1)OCO2,-4.04
14,Oc1ccc(CN2CCC(Cc3ccccc3)CC2)c2cccnc12,10.7
15,COc1ccccc1N1CCN(Cc2ccc(O)c3ncccc23)CC1,18.9
16,CC(=O)Nc1ccc(S(=O)(=O)NC(C)C(=O)NC(C)c2ccccc2)cc1 (stereo not drawn),-5.32
17,Cc1ccccc1OCC(=O)NC(=S)Nc1ccccc1N1CCN(S(C)(=O)=O)CC1,-1.77
18,CC1=C(C(=O)OC(C)C)C(c2ccsc2)NC(=O)N1C (stereo not drawn),-5.45
19,Cc1ccc(S(=O)(=O)NCCC(=O)NCC(=O)Nc2c(C)cccc2C)cc1C,-4.98
20,Cc1nc2ccccc2n1CCCOc1ccccc1,5.12
21,OC(COc1ccc(Cl)cc1)CN1CCC(Cc2ccccc2)CC1 (stereo not drawn),-10.4
22,CC1(C)CCC(=O)C=C1Nc1ccc(F)c(Cl)c1,-5.11
23,CCC(CC)C1=NN2C(=N)/C(=C/c3ccc(OC(=O)c4ccco4)cc3)C(=O)N=C2S1,-9.8

# From PubChem BioAssay AID1863 (Southern Research Specialized Biocontainment Screening …, 2009)
